Assay [1] has as its target 5'-AMP-activated protein kinase catalytic subunit alpha-2 (Homo sapiens) (UniProt P54646). Conditions: at 1 µM.
For assay [2], the target named is T1, NUAK family SNF1-like kinase 1 (Homo sapiens) (UniProt O60285).
T1 sequence (whole entry): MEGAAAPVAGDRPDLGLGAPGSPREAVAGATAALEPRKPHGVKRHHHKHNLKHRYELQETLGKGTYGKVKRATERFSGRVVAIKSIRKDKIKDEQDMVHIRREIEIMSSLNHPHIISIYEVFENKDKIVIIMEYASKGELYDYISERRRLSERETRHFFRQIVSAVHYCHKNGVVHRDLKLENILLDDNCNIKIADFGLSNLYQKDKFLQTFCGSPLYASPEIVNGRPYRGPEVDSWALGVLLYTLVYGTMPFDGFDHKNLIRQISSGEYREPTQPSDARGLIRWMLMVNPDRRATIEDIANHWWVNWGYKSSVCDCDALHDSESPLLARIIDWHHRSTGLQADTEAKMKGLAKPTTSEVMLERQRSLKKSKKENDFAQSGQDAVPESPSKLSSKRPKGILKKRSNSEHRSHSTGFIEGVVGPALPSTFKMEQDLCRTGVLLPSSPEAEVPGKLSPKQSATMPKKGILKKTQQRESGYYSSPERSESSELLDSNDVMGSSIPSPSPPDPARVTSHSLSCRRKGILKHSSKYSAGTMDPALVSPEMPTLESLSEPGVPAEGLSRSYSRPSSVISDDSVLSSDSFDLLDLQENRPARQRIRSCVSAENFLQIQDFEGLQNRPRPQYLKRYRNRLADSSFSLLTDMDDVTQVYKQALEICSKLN
Conditions: at 0.1 µM.

Assay [3] deals with T1, NUAK family SNF1-like kinase 1 (Homo sapiens). Conditions: at 1 µM.
The target in assay [4] is T2, Serine/threonine-protein kinase BRSK1 (Homo sapiens) (UniProt Q8TDC3).
T2 sequence (whole entry): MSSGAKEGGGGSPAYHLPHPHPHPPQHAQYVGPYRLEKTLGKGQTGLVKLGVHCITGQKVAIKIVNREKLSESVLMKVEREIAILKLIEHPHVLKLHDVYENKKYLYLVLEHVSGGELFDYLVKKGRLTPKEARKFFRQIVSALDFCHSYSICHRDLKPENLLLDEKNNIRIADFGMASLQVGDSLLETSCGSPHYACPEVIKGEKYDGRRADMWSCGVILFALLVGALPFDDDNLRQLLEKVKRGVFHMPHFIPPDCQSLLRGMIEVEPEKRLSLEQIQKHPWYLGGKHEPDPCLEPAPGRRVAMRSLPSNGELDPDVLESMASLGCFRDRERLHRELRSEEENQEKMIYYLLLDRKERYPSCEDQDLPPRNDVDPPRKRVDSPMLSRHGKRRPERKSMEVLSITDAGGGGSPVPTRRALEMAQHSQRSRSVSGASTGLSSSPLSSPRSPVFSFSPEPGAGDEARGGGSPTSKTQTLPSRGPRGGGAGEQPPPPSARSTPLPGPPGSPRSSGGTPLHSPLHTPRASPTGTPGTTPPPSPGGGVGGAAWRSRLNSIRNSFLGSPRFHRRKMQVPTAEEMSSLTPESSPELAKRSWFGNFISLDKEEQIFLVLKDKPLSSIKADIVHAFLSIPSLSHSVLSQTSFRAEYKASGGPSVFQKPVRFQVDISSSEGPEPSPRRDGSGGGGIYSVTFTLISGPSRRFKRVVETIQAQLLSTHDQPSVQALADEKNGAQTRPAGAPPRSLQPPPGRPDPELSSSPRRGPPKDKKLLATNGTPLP
Conditions: at 0.1 µM.

Assay [5] has as its target T2, Serine/threonine-protein kinase BRSK1 (Homo sapiens). The note with it: at 1 µM.
The target in assay [6] is T3, Serine/threonine-protein kinase BRSK2 (Homo sapiens) (UniProt Q8IWQ3).
T3 sequence (whole entry): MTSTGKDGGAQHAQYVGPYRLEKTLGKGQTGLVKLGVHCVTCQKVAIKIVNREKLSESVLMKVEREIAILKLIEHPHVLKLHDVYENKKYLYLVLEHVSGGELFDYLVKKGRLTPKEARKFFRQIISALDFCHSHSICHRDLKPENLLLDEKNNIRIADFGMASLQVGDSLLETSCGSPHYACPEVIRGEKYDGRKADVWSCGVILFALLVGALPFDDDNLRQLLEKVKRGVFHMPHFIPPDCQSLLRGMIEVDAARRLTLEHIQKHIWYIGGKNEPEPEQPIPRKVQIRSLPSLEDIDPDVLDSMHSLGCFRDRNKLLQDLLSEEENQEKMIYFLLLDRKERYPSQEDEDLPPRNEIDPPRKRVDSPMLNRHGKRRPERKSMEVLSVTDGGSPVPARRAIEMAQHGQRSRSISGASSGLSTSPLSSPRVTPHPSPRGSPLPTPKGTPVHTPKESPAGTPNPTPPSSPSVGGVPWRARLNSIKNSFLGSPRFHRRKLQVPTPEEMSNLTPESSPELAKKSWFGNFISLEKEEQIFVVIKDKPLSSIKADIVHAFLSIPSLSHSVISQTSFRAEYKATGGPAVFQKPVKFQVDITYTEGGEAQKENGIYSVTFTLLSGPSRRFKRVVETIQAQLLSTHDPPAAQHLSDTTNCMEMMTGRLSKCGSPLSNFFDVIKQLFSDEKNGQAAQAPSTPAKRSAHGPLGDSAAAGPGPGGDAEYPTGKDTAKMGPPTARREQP
The note with it: at 0.1 µM.

Assay [7] concerns the target T3, Serine/threonine-protein kinase BRSK2 (Homo sapiens). Conditions: at 1 µM.
The target in assay [8] is Calcium/calmodulin-dependent protein kinase type 1D (Homo sapiens) (UniProt Q8IU85). The note with it: at 0.1 µM.
Calcium/calmodulin-dependent protein kinase type 1D (Homo sapiens), sequence (Q8IU85 whole entry, looked up): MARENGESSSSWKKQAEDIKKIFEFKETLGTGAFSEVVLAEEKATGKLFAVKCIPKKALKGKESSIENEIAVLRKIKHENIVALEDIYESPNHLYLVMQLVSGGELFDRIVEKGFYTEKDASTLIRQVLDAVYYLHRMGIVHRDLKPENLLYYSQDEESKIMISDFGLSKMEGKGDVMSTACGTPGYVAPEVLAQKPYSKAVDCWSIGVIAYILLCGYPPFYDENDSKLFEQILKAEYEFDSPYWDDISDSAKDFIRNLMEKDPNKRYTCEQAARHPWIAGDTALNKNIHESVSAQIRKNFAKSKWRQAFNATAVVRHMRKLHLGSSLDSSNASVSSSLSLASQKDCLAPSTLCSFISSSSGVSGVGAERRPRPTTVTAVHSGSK
For assay [9] the target is unchanged. The note with it: at 1 µM.
In assay [10] the target is Calcium/calmodulin-dependent protein kinase type II subunit alpha (Homo sapiens) (UniProt Q9UQM7). Conditions: at 0.1 µM.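 Further: reported values are averages (mean inhibition of CAMK2A).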
Calcium/calmodulin-dependent protein kinase type II subunit alpha (Homo sapiens), sequence (Q9UQM7 whole entry): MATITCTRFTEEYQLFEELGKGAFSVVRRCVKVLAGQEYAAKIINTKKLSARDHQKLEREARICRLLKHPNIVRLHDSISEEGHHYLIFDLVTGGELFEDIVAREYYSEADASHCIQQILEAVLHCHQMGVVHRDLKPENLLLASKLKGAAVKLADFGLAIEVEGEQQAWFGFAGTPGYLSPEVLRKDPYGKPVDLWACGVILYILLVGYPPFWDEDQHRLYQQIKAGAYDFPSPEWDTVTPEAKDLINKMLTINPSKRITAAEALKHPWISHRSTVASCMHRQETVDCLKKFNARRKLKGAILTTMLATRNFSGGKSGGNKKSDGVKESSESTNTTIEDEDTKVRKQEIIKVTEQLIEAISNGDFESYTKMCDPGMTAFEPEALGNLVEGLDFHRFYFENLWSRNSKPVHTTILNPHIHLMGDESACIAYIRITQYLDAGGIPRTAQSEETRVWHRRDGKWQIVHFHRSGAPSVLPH

Among the data in ChEMBL document CHEMBL1961873, “Compounds: GSK PKIS; Assays: Nanosyn kinase panel” (2012) are inhibition values, retold here.

5'-AMP-activated protein kinase catalytic subunit alpha-2 (Homo sapiens), sequence (P54646 whole entry, looked up): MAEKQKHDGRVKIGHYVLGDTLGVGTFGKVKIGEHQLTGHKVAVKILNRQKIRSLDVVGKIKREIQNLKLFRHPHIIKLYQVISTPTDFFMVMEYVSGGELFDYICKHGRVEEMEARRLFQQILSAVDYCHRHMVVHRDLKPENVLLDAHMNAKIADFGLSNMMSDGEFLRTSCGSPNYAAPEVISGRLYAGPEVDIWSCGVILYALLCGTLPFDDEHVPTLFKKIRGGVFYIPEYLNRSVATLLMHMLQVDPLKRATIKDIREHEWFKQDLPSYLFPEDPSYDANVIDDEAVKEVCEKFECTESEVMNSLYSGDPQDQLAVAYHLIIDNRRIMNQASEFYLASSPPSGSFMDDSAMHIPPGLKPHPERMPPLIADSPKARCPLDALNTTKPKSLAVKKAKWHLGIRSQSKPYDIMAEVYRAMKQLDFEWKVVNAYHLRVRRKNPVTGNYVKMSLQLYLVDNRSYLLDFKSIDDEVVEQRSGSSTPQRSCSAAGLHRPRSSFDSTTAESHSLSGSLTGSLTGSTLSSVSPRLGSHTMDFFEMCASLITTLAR

Turning to `O=C1Nc2ccc(-c3cccnc3)cc2C1=Cc1cc(Br)c(O)c(Br)c1`, the inhibition in assay [1] is 7.03%; in [2], -0.34%; in assay [3] it was 4.71%; in [4] it was 2.51%; in assay [5] it was 4.37%; in assay [6] it was 2.22%. Further, the inhibition in [7] worked out at 2.32%; in assay [8], 1.08%; in assay [9], 4.01%; in [10], 2.95%.

Regarding `C[C@@H](Oc1cc(-n2cnc3ccc(OC[C@@H](O)CO)cc32)sc1C(N)=O)c1ccccc1Cl`, the inhibition in [1] stood at 2.08%; in [2], 6.98%; in [3] it was 39.1%; in assay [4], 15.7%; in [5] it was 55.8%; in [6], 24.2%. For the same compound, the inhibition was 68.3% in [7], -0.01% in assay [8], 0.92% in [9] and -2.71% in [10].

Consider `Nc1nccc(C#Cc2cncnc2Nc2ccc(OCc3cccc(F)c3)c(Cl)c2)n1`, for which the inhibition in assay [1] turned out to be 6.02%; in assay [2], 2.82%; in assay [3], 9.68%; in [4] it was 3.95%; in assay [5], 8.92%; in assay [6] it was 4.89%. For the same compound, the inhibition in assay [7] was 10.8%; in assay [8], -0.54%; in assay [9] it was 2.27%; in assay [10] it was 3.24%.

Take `NS(=O)(=O)c1ccc(N/N=C2\C(=O)Nc3ccc(Cl)cc32)cc1`: the inhibition worked out at 12.9% in assay [1]; 11% in assay [2]; 48.9% in [3]; 0.76% in [4]; 8.96% in [5]; 3.16% in assay [6]. Moreover, the inhibition came to 14.9% in [7], 0.02% in assay [8], 0.47% in assay [9] and 2.65% in [10].

Turning to `CCCN1CCCC(c2ccc(Nc3nc(Nc4cc(F)ccc4C(N)=O)c4cc[nH]c4n3)c(OC)c2)C1` (stereo not given), the inhibition in assay [1] was 10.7%; in [2] it was 30.2%; in [3] it was 59.7%; in [4] it was 2.61%; in assay [5], 1.82%; in assay [6], 2.57%. Also, the inhibition was found to be 2.9% in assay [7], 15.8% in assay [8], 61.1% in assay [9] and 11% in [10].

In the case of `Cc1ccc(NC(=O)CC2CC2)cc1-c1ccc(C(=O)NCC2CC2)cc1`, the inhibition in assay [1] was 3.66%; in assay [2], 2.19%; in assay [3] it was 3.71%; in [4] it was -0.17%; in assay [5] it was 0.46%; in assay [6], 1.82%. Moreover, the inhibition in [7] came out at 3.93%; in assay [8] it was 0.97%; in assay [9], 0.89%; in assay [10] it was 2.5%.

Consider `CN(C)c1cc2c(Nc3ccc4c(cnn4Cc4ccccc4)c3)ncnc2cn1`, for which the inhibition in assay [1] was 2.49%; in [2], 1.17%; in [3], 3.46%; in [4], 2.42%; in assay [5], 7.54%; in assay [6] it was 2.27%. Moreover, the inhibition in assay [7] is 9.3%; in [8], -0.24%; in assay [9], 0.88%; in [10], 2.88%.

Consider `O=S(=O)(CCOCc1ccc(-c2ccc3ncnc(Nc4ccc(OCc5cccc(F)c5)c(Cl)c4)c3c2)o1)c1ccccc1`, for which the inhibition was 1.68% in assay [1]; -2.09% in [2]; -0.72% in assay [3]; -0.74% in assay [4]; 1.37% in assay [5]; 1.25% in assay [6]. Further, the inhibition is 2.98% in assay [7], 0% in assay [8], 0.46% in [9] and -0.52% in assay [10].

With `Oc1cccc(-c2nc(-c3ccccc3)[nH]c2-c2ccncc2)c1`, the inhibition in assay [1] was 4.6%; in [2] it was 0.46%; in assay [3], 2.27%; in [4], -0.48%; in assay [5], 1.89%; in [6] it was 1.98%. Also, the inhibition came to 4.34% in [7], 0.26% in [8], 1.01% in assay [9] and 3.36% in assay [10].

On to `CN(C)C(=O)O[C@@H]1CN[C@@H](C#Cc2cc3ncnc(Nc4ccc(OCc5cccc(F)c5)c(Cl)c4)c3s2)C1`, for which the inhibition is 3.03% in [1]; -0.32% in assay [2]; 0.15% in assay [3]; 1.77% in assay [4]; 1.18% in assay [5]; 1.4% in assay [6]. Also, the inhibition in [7] amounted to 1.44%; in [8], 1.61%; in assay [9] it was 1.9%; in [10], 1.78%.

With `COc1ccc2ncnc(Nc3ccc(OCc4ccccc4)cc3)c2c1`, the inhibition in [1] was 2.09%; in assay [2], 0.25%; in assay [3], -1.38%; in assay [4] it was -0.52%; in [5], 0.79%; in [6], 2.22%. For the same compound, the inhibition in [7] turned out to be 1.79%; in assay [8], 0.63%; in assay [9], 1.33%; in assay [10], 0.65%.

As to `c1ccc(Cc2nc3ccc(Nc4ncnc5ccccc45)cc3[nH]2)cc1`, the inhibition in assay [1] is 2.91%; in assay [2], 4.96%; in [3] it was 5.29%; in [4], -0.34%; in [5], 3.16%; in assay [6], 1.93%. The inhibition is 5% in assay [7], -0.7% in assay [8], 0.04% in assay [9] and 2.75% in assay [10].

`Cc1ccc2c(c1)/C(=N/Nc1ccc(S(N)(=O)=O)cc1)C(=O)N2`: the inhibition in assay [1] came out at 12.3%; in assay [2] it was 21.7%; in assay [3] it was 62.2%; in assay [4] it was 2.87%; in [5], 9.92%; in assay [6] it was 3.09%. In addition, the inhibition in assay [7] is 12.8%; in assay [8] it was 2.35%; in assay [9], 2.43%; in assay [10], 2.02%.

In the case of `c1ccc(Nc2ncc(-c3ccccc3)o2)cc1`, the inhibition in [1] was 0.19%; in [2], -0.12%; in assay [3], 11%; in assay [4] it was 0.5%; in assay [5] it was 2.07%; in assay [6], 0.2%. The inhibition in assay [7] was 3.56%; in assay [8], 1.22%; in assay [9], 2.94%; in assay [10], 2.13%.

Turning to `Cc1cc(O)cc(C)c1/C=C/c1cncc(C(=O)N(C)C)c1`, the inhibition in assay [1] is 4.38%; in [2], 1.62%; in [3] it was 8.58%; in assay [4], 2.98%; in [5], 8.54%; in [6], 3.48%. For the same compound, the inhibition in [7] is 6.07%; in [8] it was -0.81%; in assay [9] it was 2.29%; in assay [10], 3.26%.

`COc1cc2ncn(-c3cc(OCc4ccccc4S(C)(=O)=O)c(C#N)s3)c2cc1OC`: the inhibition in assay [1] came out at 31.2%; in assay [2], 14.5%; in [3], 54.3%; in assay [4], 37.1%; in assay [5], 76.3%; in assay [6], 53.7%. The inhibition in assay [7] was 82.2%; in [8], 1.23%; in [9], 6.21%; in [10] it was 6.03%.

With `NS(=O)(=O)c1ccc(Nc2cc(-c3cccc(O)c3)n[nH]2)cc1`, the inhibition in assay [1] came to 9.57%; in assay [2], 5.05%; in [3], 13.9%; in [4], 3.55%; in [5] it was 4.52%; in assay [6] it was 3.59%. Moreover, the inhibition is 7.4% in assay [7], 1.05% in assay [8], 0.76% in assay [9] and 4.18% in assay [10].
